# Most compounds without a hit are left out; they make up all but 1.3% or so of the library.
# PREPL inhibitor: inhibitors of human prolyl oligopeptidase-like enzyme PREPL | 0.68% of 320,000 active | AID 2751 | Q4J6C6 | recombinant PREPL, fluorescence polarization activity-based probe | inhibition, % at 5.96 µM;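 further: 0% = enzyme with DMSO and 100% = wells lacking enzyme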
# Target sequence (Q4J6C6 whole entry, looked up): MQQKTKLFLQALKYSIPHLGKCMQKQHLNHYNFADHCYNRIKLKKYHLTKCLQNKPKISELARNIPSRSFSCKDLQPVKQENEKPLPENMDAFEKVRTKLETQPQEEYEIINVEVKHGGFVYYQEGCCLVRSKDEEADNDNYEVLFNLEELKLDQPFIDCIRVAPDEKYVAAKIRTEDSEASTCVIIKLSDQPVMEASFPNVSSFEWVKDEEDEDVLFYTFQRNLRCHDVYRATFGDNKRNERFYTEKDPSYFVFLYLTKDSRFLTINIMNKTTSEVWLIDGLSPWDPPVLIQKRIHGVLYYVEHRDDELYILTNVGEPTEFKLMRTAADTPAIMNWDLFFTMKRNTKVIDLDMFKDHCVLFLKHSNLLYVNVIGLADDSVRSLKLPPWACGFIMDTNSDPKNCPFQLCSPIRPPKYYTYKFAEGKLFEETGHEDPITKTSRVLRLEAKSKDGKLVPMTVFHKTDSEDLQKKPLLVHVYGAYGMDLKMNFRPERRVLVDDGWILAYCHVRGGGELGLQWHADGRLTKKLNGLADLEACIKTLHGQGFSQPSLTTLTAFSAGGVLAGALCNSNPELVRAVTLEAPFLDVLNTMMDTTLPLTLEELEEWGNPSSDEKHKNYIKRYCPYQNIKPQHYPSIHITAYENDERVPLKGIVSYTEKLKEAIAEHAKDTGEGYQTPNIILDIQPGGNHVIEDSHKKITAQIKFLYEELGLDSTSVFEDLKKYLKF
# LYPLA2 counter: counter-screen for PME1 inhibitors: inhibitors of human LYPLA2; O95372; recombinant LYPLA2, FP-Rh probe fluorescence polarization; inhibition, % at 5.9 µM; 0.38% of 320,000 active;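 active means inhibition above the screen-wide mean plus 3 SD, limit set per campaign, cut at about 26% in these data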;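 further: 0% = LYPLA2 with DMSO and 100% = wells lacking LYPLA2 enzyme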
# EBNA-1 inhibitor: blocks EBNA-1 binding to DNA; inhibition, % at 14.8 µM; EBNA-1 DNA binding, fluorescence polarization; 0.34% of 300,000 active; in the data active means inhibition above about 28%
# ZTA counter: blocks Epstein-Barr virus ZTA, an EBNA-1 counter-screen; P03206; ZTA-DNA binding, fluorescence polarization; inhibition, % at 11 µM; 0.15% of 320,000 active; in the data active means inhibition above about 33%
# LYPLA1 inh: blocks human lysophospholipase 1, a PME1 counter-screen. recombinant LYPLA1, FP-Rh probe fluorescence polarization. O75608. 0.16% of 320,000 active. inhibition, % at 5.9 µM. AID 2174;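 active means inhibition above the mean of all tested compounds plus 3 SD, set per campaign, cut at about 14% in these data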;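 further: inhibitors block serine hydrolase probe labeling of LYPLA1 so polarization falls; 0% = enzyme with DMSO and 100% = wells lacking LYPLA1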
# EBNA-1 inh conf: EBNA-1 (EBV) inhibition, confirmation; inhibition, % at 14.8 µM; 35% of 830 active; shares compounds with EBNA-1 inhibitor; Recombinant EBNA-1 DBD, Cy5-DNA fluorescence polarization;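 active means mean inhibition across replicates above a set limit taken from the earlier primary screen, cut at about 28% in these data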;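 further: plate controls were EBNA-1 protein with DMSO for no effect and wells lacking EBNA-1 for full effect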
# ZTA DNA inh trip: blocks Epstein-Barr virus ZTA in triplicate, EBNA-1 counter-screen. shares compounds with EBNA-1 inhibitor. Zta-ZRE DNA binding, Cy5 fluorescence polarization. inhibition, % at 11.1 µM. 830 tested, under 10 active;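 active means mean inhibition over triplicates above a set limit taken from the primary EBNA-1 screen, cut at about 37% in these data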;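 further: purified full length Zta protein with Cy5 labeled ZRE DNA probe; 0% = Zta with DMSO and 100% = wells lacking Zta protein; inhibitors lower polarization by freeing the labeled DNA probe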
# LYPLA1 confirm: counter-screen for PME1 inhibitors: confirmation of human LYPLA1 inhibitors | AID 2233 | inhibition, % at 5.9 µM | shares compounds with LYPLA1 inh | recombinant LYPLA1, FP-Rh probe fluorescence polarization | 69% of 480 active;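 active means mean inhibition across replicates above the hit cutoff set in the primary screen, cut at about 15% in these data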;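 further: loss of FP-Rh probe labeling of LYPLA1 seen as lower polarization; 0% = LYPLA1 with DMSO and 100% = wells lacking LYPLA1 enzyme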
# LYPLA2 confirm: counter-screen for PME1 inhibitors: confirmation of human LYPLA2 inhibitors; shares compounds with LYPLA2 counter; recombinant LYPLA2, FP-Rh probe fluorescence polarization; inhibition, % at 5.9 µM; 72% of 1,100 active; AID 2232;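 active means mean inhibition across replicates above the hit cutoff set in the primary screen, cut at about 26% in these data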;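 further: blocked labeling of the enzyme by serine hydrolase FP-Rh probe lowers polarization; 0% = enzyme with DMSO and 100% = wells lacking LYPLA2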
# PREPL confirm: confirmation of human PREPL enzyme inhibitors; shares compounds with PREPL inhibitor; recombinant PREPL, fluorescence polarization activity probe; inhibition, % at 5.96 µM; 67% of 2,000 active; AID 2803;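 further: 0% = protein with DMSO and 100% = wells lacking protein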
# Starred values were filed as active, the others as inactive; nt = no result given. Unless noted, no stated cut-off is given here; in the data, active means inhibition above about 43%; inactive means the rest.
SMILES,PREPL inhibitor,LYPLA2 counter,EBNA-1 inhibitor,ZTA counter,LYPLA1 inh,LYPLA1 confirm,others
CCOC(=O)Cc1csc(NC(=O)CSc2nc3sc(C(=O)O)c(C)c3c(=O)[nH]2)n1,2.7,7.8,-1.4,-13.6,0.0,nt,
CCCCc1cc(=O)oc2cc(OCc3cc(OC)c(OC)c(OC)c3)c(Cl)cc12,5.7,19.5,6.2,19.4,16.3*,27.3*,
CC1CN(Cc2cc(=O)oc3cc(O)c(Cl)cc23)CC(C)O1 (stereo not drawn),17.2,20.5,-0.3,7.6,16.2*,42.3*,
Cc1ccc(C2(C)NC(=O)N(CC(=O)N3c4ccccc4NC(=O)CC3C)C2=O)cc1 (stereo not drawn),24.1,-4.4,nt,-8.9,0.4,nt,
N#Cc1ccccc1OCCCN1CCC(Cc2ccccc2)CC1,-3.2,16.0,5.7,-11.4,59.0*,55.9*,
Cc1cccc(CNS(=O)(=O)c2csc(C(N)=O)c2)c1,24.1,-1.6,-1.5,-4.9,-0.6,nt,
O=C(O)c1ccc2c(c1)-c1cc(C(=O)O)ccc1S2(=O)=O,21.6,11.5,-9.5,-9.4,5.3,nt,
C=CCNC(=O)CN1C(=O)c2cccc3cccc1c23,-4.8,-1.1,2.6,8.0,1.9,nt,
Cc1cc(C(=O)N2CCc3ccccc3C2)on1,1.7,-0.1,6.0,5.5,-1.4,nt,
CCCCOc1ccc(C(=O)Nc2ccc(C)cc2[N+](=O)[O-])cc1,22.3,-1.3,34.1*,-4.6,-2.0,nt,EBNA-1 inh conf=1.0;ZTA DNA inh trip=7.4
O=C1/C(=C/C=C/c2ccco2)SC(=S)N1c1ccc(O)cc1,9.6,-13.7,22.5,23.0,-16.4,nt,
O=C(Cn1c(O)c(/C=C2\C=Nc3ccc(Br)cc32)sc1=O)N1CCCC1,43.1*,-0.2,29.1*,-4.9,5.0,nt,EBNA-1 inh conf=10.1;ZTA DNA inh trip=-0.9;PREPL confirm=36.4
C=CCn1c(CSc2ccc(C)cc2)n[nH]c1=S,-8.9,1.6,5.8,4.1,-2.0,nt,
COc1ccc(C2CC(C(F)(F)F)n3nc(C(=O)Nc4ccc5c(c4)OCO5)cc3N2)cc1 (stereo not drawn),49.0*,-3.0,40.2*,1.4,1.0,nt,EBNA-1 inh conf=109.8*;ZTA DNA inh trip=-0.8;PREPL confirm=37.6
O=c1[nH]c(O)c(/C=C2\C=Nc3ccc(Br)cc32)[nH]1,40.4,8.2,-0.3,-2.7,35.6*,39.8*,
CCOc1ccc(NC(=O)C2CCC(CNc3c(N4CCC(C)CC4)c(=O)c3=O)CC2)cc1 (stereo not drawn),5.9,0.2,2.3,-0.7,-4.0,nt,
COc1cc(NC(=O)CSc2ncnc3sc4c(c23)CCCC4)c(C(=O)O)cc1OC,7.7,-4.8,8.2,7.4,1.4,nt,
C/C(=N\NC(=O)c1cccc(Cl)c1)C1C(=O)c2ccccc2C1=O,-0.4,7.0,-10.4,-10.3,24.3*,28.4*,
Cc1ccccc1NS(=O)(=O)c1nnc(NC(=O)CC(C)C)s1,-1.8,0.7,-9.7,-8.0,-3.6,nt,
O=c1/c(=C\c2cc([N+](=O)[O-])cc([N+](=O)[O-])c2O)sc2nc3ccccc3n12,8.2,6.2,27.5*,7.0,15.8*,-1.9,EBNA-1 inh conf=28.3*;ZTA DNA inh trip=24.8
CC(C)C(NS(=O)(=O)c1ccc2c(c1)C(C)(C)C(=O)N2C)C(=O)NCc1ccccc1Cl (stereo not drawn),-3.5,1.2,-3.9,6.4,1.8,nt,
Cn1cccc1C(=O)NC(=O)COC(=O)CCNS(=O)(=O)c1ccc(Cl)cc1,22.3,nt,nt,nt,nt,nt,
CC(=O)NC(C)c1ccc(C(=O)CSc2nnc(C3CC3)n2C2CC2)cc1 (stereo not drawn),4.0,-3.2,nt,4.1,-3.8,nt,
O=[N+]([O-])c1cccc(OCCCN2CCC(Cc3ccccc3)CC2)c1,7.3,32.0*,2.5,-6.0,15.8*,19.5*,
COc1ccc(NS(=O)(=O)c2ccc(C)c(C(=O)N3CCCCCCC3)c2)cc1,0.2,-3.6,-7.7,11.7,-0.8,nt,
SMILES,PREPL inhibitor,LYPLA2 counter,EBNA-1 inhibitor,ZTA counter,LYPLA1 inh,LYPLA1 confirm,others
CCCCN(C)C1=CC2=CC(=C(C#N)C#N)CCC2CC1 (stereo not drawn),33.4,11.7,13.5,8.3,32.5*,8.1,
CCCCC/C=N/NC(=O)c1[nH]c2ccc([N+](=O)[O-])cc2c1C,8.7,-0.4,12.9,-0.2,15.0*,39.9*,
COCCn1c(Cc2ccccc2)nnc1SCC(=O)NC(C)(C)C,-2.7,0.6,-5.4,-8.0,1.1,nt,
CCCNC(=O)c1ccc(COc2ccc(CCC)cc2OC)o1,13.9,3.0,-9.6,9.8,1.0,nt,
O=C(COc1ccc(/C=C2/NC(=O)NC2=O)cc1)Nc1ccc(F)cc1,15.5,-12.0,-1.1,-1.6,-5.4,nt,
O=C(Cc1ccccc1)N1CCC(c2nc(-c3ccc(F)cc3)no2)CC1,8.0,4.5,-5.3,0.6,16.6*,7.5,
O=C(CSc1ccccc1)Nc1ccc(N2CCOCC2)cc1,42.1,5.8,-4.8,3.2,1.8,nt,
CCOC(=O)N1CCN(S(=O)(=O)c2ccc(F)c(C(=O)Nc3cccc(Cl)c3C)c2)CC1,5.0,40.5*,81.4*,-7.6,2.5,nt,EBNA-1 inh conf=12.4;ZTA DNA inh trip=-1.8;LYPLA2 confirm=41.2*
NC(=O)C1=C[C@H](c2ccc(C(F)(F)F)cc2)C[C@H](OCc2ccc(CO)cc2)O1,11.3,13.1,-10.1,-31.1,29.8*,34.5*,
COc1cc(Cl)ccc1OCc1cc(C(=O)NC(C)Cc2cccnc2)no1 (stereo not drawn),-1.9,4.4,-11.0,-11.1,-2.7,nt,
CCn1c(CSc2nnc3ccccn23)nc2cc(C(=O)O)ccc21,22.8,42.8*,44.8*,30.0,38.7*,52.5*,EBNA-1 inh conf=44.4*;ZTA DNA inh trip=82.4*;LYPLA2 confirm=51.1*
Cc1cc(C)cc(C(=O)N2CCC(CCC(=O)NC3CC3)CC2)c1,-1.0,3.6,-8.1,9.7,3.0,nt,
Cc1ccccc1NC(=S)N=Nc1c(O)n(C)c2ccc(S(=O)(=O)N3CCOCC3)cc12,10.1,5.9,41.8*,-0.9,-2.2,nt,EBNA-1 inh conf=14.6;ZTA DNA inh trip=8.5
COc1cc(/C=N/NC(=O)CC#N)ccc1Oc1nc(Cl)ncc1F,-8.3,-27.2,-5.7,-0.8,-13.3,nt,
